# Measured values: the supplement of paper PMC8728848
# Only a selection was taken, and the strongest signals are over-represented in it overall.
# B1: CwpV (Clostridium difficile), B6EFG6 (protein)
# chain: MKIPKKIAAMLTVTMIAGSSTAGIASAQTVATNLTGQERYETAVKISQDGWKNADEVVIVNDSSIADALSATPFAKAKNAPILLTSKDKLNDKTKAEIQRLKAKKVYLIGGTSVLSTNIEKEIKDLKISFERISGAERYQTSLELAKKLDAISDVKKIAVVNGEKGLADAVSVGAPAAQNNMPVILADSKNGTAVADKFIKDAGITQSYVVGGESSISEAVKNKLPNSTRLGGTDRNDTNAKVIKEFYKKTDLKNAYVTKDGMNKQDQLIDALAVGVLGAKNQSPVVLVGKNLSASQKSLVNSKSFDKITKVGGNGNETAFNEMKSLQEVKTVEAKTISELKSAIDKATANDVINFKPTSEVKEAFTIQTDKAVTVNLNGTYTKTVTINMPNGDVNNYAKVDDVVIDDVKDGTFVNYGKITNLKVNDKNGAKIENNSKGEIGSLTVASGASQVKVTNGGKITTVTNNSKGTTIDNKGTISSVKGDNSPTISGNSPSSNSSGGSSSSGGSSGGSSGGSSSSKVGQIKFSATDKQIKMASGDKTVDPSDNTYILKLTNGTVKDGDVKANVKVAGLPSGLDYTAVGNRSANTITITVSGTTSQSIQNDLNNVSVLVKAGAVSGTGATDSIANTTFEIKKYVAAPAVGQLTFDATDKQIKMASGDKTVDPSDDTYVLTLTKGTAKDGDIKANVEVTGLPSGLDYTAEGDSSANTITIPVSGTASPAVQTDLDNVSVLVKAGAVSETTATDSAANATFEVKKYVAPAVGQLTFDATDKQIKMASGDKTVDPSDDTYVLTLTKGTAKDGDIKANVEVTGLPSGLDYTAEGDSSANTITITVSGTASQAVQTDLDNVSVLVKAGAVSETTATDSAANATFEVKKYVAPAIGQLTFDATDKQIKMASGDKTVDPSDDTYVLTLTKGTAKDGDIKANVEVTGLPSGLDYTAEGDSSANTITITVSGTASQAVQTDLDNVSVLVKAGAVSETTATDSAANATFEVKKHASDPISTIGKISSGLSSLFNILK
# Assays:
# Assay in all cases: glycan array binding signal (z-score within array); higher = stronger binding
# Conditions in all cases: glycan notation: IUPAC condensed, linker removed
# [1] = molecular target: Fuc(a1-2)Gal(b1-3)GalNAc(b1-3)Gal(a1-4)Gal(b1-4)Glc
# Method in brief: (§1)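 Columns mapping to the same glycan were averaged after glycan names were converted to IUPAC-condensed notation. The data come from 3228 arrays in the Consortium for Functional Glycomics database, limited to those with an available protein sequence. Binding is reported as a within-array Z-score averaged across arrays of one protein sequence and across linkers.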
# [2] = molecular target: Fuc(a1-2)Gal(b1-3)[Fuc(a1-4)]GlcNAc(b1-3)[Gal(b1-4)GlcNAc(b1-6)]Gal(b1-4)Glc
# Method in brief: as §1
# [3] = molecular target: Fuc(a1-2)Gal(b1-4)[Fuc(a1-3)]GlcNAc(b1-3)GalNAc
# Method in brief: as §1
# [4] = molecular target: Fuc(a1-2)[GalNAc(a1-3)]Gal(b1-4)GlcNAc(b1-2)Man(a1-3)[Fuc(a1-2)[GalNAc(a1-3)]Gal(b1-4)GlcNAc(b1-2)Man(a1-6)]Man(b1-4)GlcNAc(b1-4)GlcNAc
# Method in brief: as §1
# [5] = molecular target: Fuc(a1-2)[GalNAc(b1-3)]Gal
# Method in brief: as §1
# [6] = molecular target: Fuc(a1-3)[Gal(b1-4)]GlcNAc(b1-2)Man(a1-3)[Fuc(a1-3)[Gal(b1-4)]GlcNAc(b1-2)Man(a1-6)]Man(b1-4)GlcNAc(b1-4)GlcNAc
# Method in brief: as §1
# [7] = molecular target: Fuc(a1-3)[Gal(b1-4)]GlcNAc(b1-3)GalNAc
# Method in brief: as §1
# [8] = molecular target: Gal(a1-3)Gal(b1-3)GlcNAc(b1-2)Man(a1-3)[Gal(a1-3)Gal(b1-3)GlcNAc(b1-2)Man(a1-6)]Man(b1-4)GlcNAc(b1-4)GlcNAc
# Method in brief: as §1
# [9] = molecular target: Gal(a1-3)Gal(b1-3)[Fuc(a1-4)]GlcNAc(b1-2)Man(a1-3)[Gal(a1-3)Gal(b1-3)[Fuc(a1-4)]GlcNAc(b1-2)Man(a1-6)]Man(b1-4)GlcNAc(b1-4)GlcNAc
# Method in brief: as §1
# Gal(a1-4)Gal(b1-4)GlcNAc = molecular target: Gal(a1-4)Gal(b1-4)GlcNAc
# Method in brief: as §1
# [10] = molecular target: Gal(a1-4)Gal(b1-4)GlcNAc(b1-2)Man(a1-3)[Gal(a1-4)Gal(b1-4)GlcNAc(b1-2)Man(a1-6)]Man(b1-4)GlcNAc(b1-4)GlcNAc
# Method in brief: as §1
# [11] = molecular target: Gal(a1-4)Gal(b1-4)GlcNAc(b1-3)Gal(b1-4)Glc
# Method in brief: as §1
# Gal(b1-3)Gal(b1-4)GlcNAc = molecular target: Gal(b1-3)Gal(b1-4)GlcNAc
# Method in brief: as §1
# [12] = molecular target: Gal(b1-3)GlcNAc(b1-3)Gal(b1-3)GlcNAc
# Method in brief: as §1
# [13] = molecular target: Gal(b1-3)GlcNAc(b1-3)Gal(b1-4)GlcNAc
# Method in brief: as §1
# [14] = molecular target: Gal(b1-3)[Neu5Ac(a2-6)]GalNAc
# Method in brief: as §1
# [15] = molecular target: Gal(b1-4)GlcNAc(b1-2)Man(a1-3)[Man(a1-6)]Man(b1-4)GlcNAc(b1-4)GlcNAc
# Method in brief: as §1
# [16] = molecular target: Gal(b1-4)GlcNAc(b1-3)[Gal(b1-4)GlcNAc(b1-6)]GalNAc
# Method in brief: as §1
# Gal3S(b1-4)Glc = molecular target: Gal3S(b1-4)Glc
# Method in brief: as §1
# [17] = molecular target: GalNAc(b1-3)Gal(a1-4)Gal(b1-4)GlcNAc(b1-3)Gal(b1-4)Glc
# Method in brief: as §1
# [18] = molecular target: GalNAc(b1-3)Gal(a1-6)Gal(b1-4)Glc
# Method in brief: as §1
# GlcA(b1-3)GlcNAc = molecular target: GlcA(b1-3)GlcNAc
# Method in brief: as §1
# [19] = molecular target: GlcNAc(a1-4)Gal(b1-4)GlcNAc
# Method in brief: as §1
# [20] = molecular target: GlcNAc(a1-4)Gal(b1-4)GlcNAc(b1-3)Gal(b1-4)[Fuc(a1-3)]GlcNAc(b1-3)Gal(b1-4)[Fuc(a1-3)]GlcNAc
# Method in brief: as §1
# [21] = molecular target: GlcNAc(b1-2)Man(a1-3)[GlcNAc(b1-2)Man(a1-6)]Man(b1-4)GlcNAc(b1-4)GlcNAc
# Method in brief: as §1
# [22] = molecular target: GlcNAc(b1-2)[GlcNAc(b1-4)]Man(a1-3)[GlcNAc(b1-4)][GlcNAc(b1-2)Man(a1-6)]Man(b1-4)GlcNAc(b1-4)GlcNAc
# Method in brief: as §1
# [23] = molecular target: GlcNAc(b1-3)Gal(b1-3)GalNAc
# Method in brief: as §1
# GlcNAc(b1-3)Gal(b1-4)Glc = molecular target: GlcNAc(b1-3)Gal(b1-4)Glc
# Method in brief: as §1
# GlcNAc(b1-3)GalNAc = molecular target: GlcNAc(b1-3)GalNAc
# Method in brief: as §1
# [24] = molecular target: GlcNAc(b1-4)GlcNAc(b1-4)GlcNAc(b1-4)GlcNAc(b1-4)GlcNAc(b1-4)GlcNAc
# Method in brief: as §1
# [25] = molecular target: GlcNAc(b1-4)[GlcNAc(b1-6)]GalNAc
# Method in brief: as §1
# [26] = molecular target: Neu5Ac(a2-3)Gal(b1-3)GalNAc(b1-3)Gal(a1-4)Gal(b1-4)Glc
# Method in brief: as §1
# [27] = molecular target: Neu5Ac(a2-3)Gal(b1-3)GalNAc(b1-4)[Neu5Ac(a2-3)]Gal(b1-4)Glc
# Method in brief: as §1
# [28] = molecular target: Neu5Ac(a2-3)Gal(b1-3)GlcNAc(b1-3)Gal(b1-3)GlcNAc
# Method in brief: as §1
# [29] = molecular target: Neu5Ac(a2-3)Gal(b1-3)[Fuc(a1-4)]GlcNAc(b1-3)Gal(b1-3)[Fuc(a1-4)]GlcNAc
# Method in brief: as §1
# [30] = molecular target: Neu5Ac(a2-3)Gal(b1-4)[Fuc(a1-3)]GlcNAc(b1-3)Gal(b1-4)GlcNAc
# Method in brief: as §1
# [31] = molecular target: Neu5Ac(a2-6)Gal(b1-3)GlcNAc(b1-3)[Gal(b1-4)GlcNAc(b1-6)]Gal(b1-4)Glc
# Method in brief: as §1
# [32] = molecular target: Neu5Ac(a2-6)Gal(b1-4)GlcNAc(b1-2)Man(a1-3)[GlcNAc(b1-2)Man(a1-6)]Man(b1-4)GlcNAc(b1-4)GlcNAc
# Method in brief: as §1
# [33] = molecular target: Neu5Ac(a2-6)Gal(b1-4)GlcNAc(b1-3)GalNAc
# Method in brief: as §1
# [34] = molecular target: Neu5Ac9Ac(a2-6)Gal(b1-4)GlcNAc
# Method in brief: as §1
# Neu5Gc(a2-3)Gal(b1-4)Glc = molecular target: Neu5Gc(a2-3)Gal(b1-4)Glc
# Method in brief: as §1
# [35] = molecular target: Neu5Gc(a2-3)Gal(b1-4)GlcNAc
# Method in brief: as §1
# [36] = molecular target: Neu5Gc(a2-6)Gal(b1-4)GlcNAc
# Method in brief: as §1
# Neu5Gc(a2-6)GalNAc = molecular target: Neu5Gc(a2-6)GalNAc
# Method in brief: as §1
binder,measurement,setting,value
B1,glycan array binding signal (z-score),[1],2.48
same,glycan array binding signal (z-score),[2],0.041
same,glycan array binding signal (z-score),[3],0.596
same,glycan array binding signal (z-score),[4],-0.032
same,glycan array binding signal (z-score),[5],-0.249
same,glycan array binding signal (z-score),[6],-0.175
same,glycan array binding signal (z-score),[7],0.07
same,glycan array binding signal (z-score),[8],0.365
same,glycan array binding signal (z-score),[9],0.538
same,glycan array binding signal (z-score),Gal(a1-4)Gal(b1-4)GlcNAc,2.24
same,glycan array binding signal (z-score),[10],9.72
same,glycan array binding signal (z-score),[11],2.79
same,glycan array binding signal (z-score),Gal(b1-3)Gal(b1-4)GlcNAc,-0.025
same,glycan array binding signal (z-score),[12],-0.249
same,glycan array binding signal (z-score),[13],0.622
same,glycan array binding signal (z-score),[14],-0.248
same,glycan array binding signal (z-score),[15],-0.26
same,glycan array binding signal (z-score),[16],-0.34
same,glycan array binding signal (z-score),Gal3S(b1-4)Glc,-0.29
same,glycan array binding signal (z-score),[17],6.4
same,glycan array binding signal (z-score),[18],2.68
same,glycan array binding signal (z-score),GlcA(b1-3)GlcNAc,8.78
same,glycan array binding signal (z-score),[19],-0.192
same,glycan array binding signal (z-score),[20],0.469
same,glycan array binding signal (z-score),[21],-0.124
same,glycan array binding signal (z-score),[22],-0.317
same,glycan array binding signal (z-score),[23],-0.217
same,glycan array binding signal (z-score),GlcNAc(b1-3)Gal(b1-4)Glc,-0.297
same,glycan array binding signal (z-score),GlcNAc(b1-3)GalNAc,-0.322
same,glycan array binding signal (z-score),[24],1.05
same,glycan array binding signal (z-score),[25],-0.284
same,glycan array binding signal (z-score),[26],11.2
same,glycan array binding signal (z-score),[27],-0.101
same,glycan array binding signal (z-score),[28],-0.328
same,glycan array binding signal (z-score),[29],0.484
same,glycan array binding signal (z-score),[30],0.368
same,glycan array binding signal (z-score),[31],-0.21
same,glycan array binding signal (z-score),[32],-0.249
same,glycan array binding signal (z-score),[33],0.056
same,glycan array binding signal (z-score),[34],-0.322
same,glycan array binding signal (z-score),Neu5Gc(a2-3)Gal(b1-4)Glc,-0.229
same,glycan array binding signal (z-score),[35],-0.046
same,glycan array binding signal (z-score),[36],-0.292
same,glycan array binding signal (z-score),Neu5Gc(a2-6)GalNAc,-0.29
